uPA surface inh – qHTS for Inhibitors of Cell Surface uPA Generation; cell surface uPA generation assay, qHTS; Potency, µM (top dose mostly 38.3 µM), inactives show at the top dose activity change, negative = inhibition, usual class: inhibitors; 0.31% of 330,000 active; AID 540303, 2011; active = well fitted inhibition curve with a large enough effect; inconclusive = small, poorly fitted or top-dose-only effect; inactive = no such curve, though single readings can be large or run the other way; tested in mouse RAW 264.7 cells; also: potency is read from the fitted curve at half-maximal effect; nearly all actives have a fitted effect of over 55% in size
HT1080 IDH1KD tx – qHTS for induction of synthetic lethality in tumor cells producing 2HG: qHTS for the HT-1080-IDH1KD cell line; HT-1080 IDH1 knockdown viability, ATP luminescence, 48 h; Potency, µM (titrated, usually from 46.1 µM), for inactives: top-dose activity, negative = toxicity, usual class: cytotoxic; 2% of 360,000 active;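 also: potency is read from the fitted curve at half-maximal effect; 0% = DMSO wells and -100% = cell-free medium wells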
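% activity derives from luminescence (CellTiter-Glo), normalised to DMSO and no-cell wells. HT-1080-IDH1KD cells, 750/well, had 48 h compound exposure at 37 °C.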
DT40 TDP1 no CPT – qHTS for Inhibitors of human tyrosyl-DNA phosphodiesterase 1 (TDP1): qHTS in cells in absence of CPT; DT40 Tdp1-/- hTDP1 cells, no CPT, ATP luminescence, 48 h; Potency, µM (highest dose often 46.2 µM), inactives show at the top dose activity change, negative = growth inhibition, actives largely listed as inhibitors; 15% of 420,000 active; also: potency is read from the fitted curve at half-maximal effect; nearly all actives have a fitted effect of over 55% in size
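Compound effects on proliferation are scored in DT40 Tdp1-/-;hTDP1 cells in the absence of CPT. ATP levels (CellTiter-Glo luminescence) are recorded after a ≥48 hr, 37 °C incubation.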
DT40 TDP1 CPT – qHTS for Inhibitors of human tyrosyl-DNA phosphodiesterase 1 (TDP1): qHTS in cells in presence of CPT. Potency, µM (series often up to 46.2 µM), for the others: top-dose activity change, negative = growth inhibition, most hits filed as inhibitors. 12% of 420,000 active. AID 686979, 2013. chicken DT40 Tdp1-/-;hTDP1 cells + 20 nM CPT, ATP luminescence, 48 h; also: potency is read from the fitted curve at half-maximal effect; nearly all actives have a fitted effect of over 55% in size
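Chicken DT40 Tdp1-/- cells complemented with human TDP1, 400 cells/well, exposed to compounds plus 20 nM camptothecin for at least 48 h at 37 C; viability read as ATP content by CellTiter-Glo luminescence.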
HT1080NT lethal – qHTS for induction of synthetic lethality in tumor cells producing 2HG: qHTS for the HT-1080-NT fibrosarcoma cell line; HT-1080-NT fibrosarcoma viability, CellTiter-Glo ATP luminescence, 48 h; Potency, µM (highest dose often 46.1 µM), inactives show top-dose activity, negative = less viability, hits mostly cytotoxic; 1.6% of 360,000 active; AID 686970, 2013;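 also: NT is the 2HG producing partner of a matched IDH1 knockdown line; potency is read from the fitted curve at half-maximal effect; 0% = DMSO-treated cells and -100% = media-only wells without cells; nearly all actives have a fitted effect of over 55% in size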
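Toxicity toward the 2HG-producing NT line was scored as %Activity, normalised to DMSO and no-cell wells, from CellTiter-Glo luminescence after 48 hours' treatment.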
IL-1B inflam inh – qHTS for Inhibitors of Inflammasome Signaling: IL-1-beta AlphaLISA Primary Screen | THP-1 LPS/ATP IL-1B secretion, AlphaLISA, 16 h; hits give low values | 4.7% of 360,000 active | activity change, % at 57.5 µM; in the data active = activity change below about -50%; inconclusive = mostly about -30% to -49%
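THP-1 cells pretreated 1 hr with compounds (up to 57.5 uM final), then stimulated with LPS (250 ng/mL final) plus ATP (1.25 mM final); secreted IL-1B measured by AlphaLISA after 16 hr, decreased signal indicating inhibition.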
* marks the source's active call; other numbers are inactive results; ! = not active in a repeat; [ ] = remark or other dose. In the library only some 19% were active in any assay of this set; here they are far more common. Unless noted, calls follow the shape of the dose curve; as a rule, active = well fitted curve in the direction sought with a large enough effect; inconclusive = small, poorly fitted or top-dose-only effect, or another doubt; inactive = no such curve, though single readings can be large; an effect the other way counts as inactive or inconclusive. Unless noted, % is scaled to controls: 0 for no effect and ±100 for the full control effect.

How did COc1ccc(C(=O)NCC(c2cccnc2)N2CCN(c3ccccc3OC)CC2)cc1OC (configuration not stated) do in these assays?
uPA surface inh: -2.5%; HT1080 IDH1KD tx: -6.7%; DT40 TDP1 no CPT: inconclusive; DT40 TDP1 CPT: 20.6µM*; HT1080NT lethal: -6.6%; IL-1B inflam inh: 10.7

What do the screens show for `COc1ccc(Nc2c(CC(C)C)nc3nc(C)cc(C)n23)cc1`?
HT1080 IDH1KD tx: 5.0%; DT40 TDP1 no CPT: inconclusive; DT40 TDP1 CPT: inconclusive; HT1080NT lethal: -0.3%; IL-1B inflam inh: 27.3

What do the screens show for `CN(Cc1ccccc1)C(=O)NC1CCCCC1`?
HT1080 IDH1KD tx: -1.0%; DT40 TDP1 no CPT: 7.2%; DT40 TDP1 CPT: -5.4%; HT1080NT lethal: 3.4%; IL-1B inflam inh: -7.2

What do the screens show for `O=c1cc(CN2CCCCC2)c2c(ccc3ccccc32)o1`?
HT1080 IDH1KD tx: 2.5%; DT40 TDP1 no CPT: inconclusive; DT40 TDP1 CPT: inconclusive; HT1080NT lethal: 0.7%; IL-1B inflam inh: 0.0

How did COC(=O)c1cnn2c(C(F)(F)F)cc(-c3ccc(F)cc3)nc12 do in these assays?
uPA surface inh: -0.5%; HT1080 IDH1KD tx: 28.1%; DT40 TDP1 no CPT: -24.0%; DT40 TDP1 CPT: 2.2%; HT1080NT lethal: inconclusive; IL-1B inflam inh: 34.8

Results for CN(C)CCn1c(SCc2ccccc2C#N)nc2c(sc3ccccc32)c1=O ?
uPA surface inh: -24.2%; HT1080 IDH1KD tx: 0.5%; DT40 TDP1 no CPT: inconclusive; DT40 TDP1 CPT: -21.0%; HT1080NT lethal: -2.9%; IL-1B inflam inh: -5.8

How did COC(=O)CSc1ccc(-c2nc3ccc(C)cc3[nH]2)cn1 do in these assays?
uPA surface inh: -5.6%; HT1080 IDH1KD tx: 13.8%; DT40 TDP1 no CPT: inconclusive; DT40 TDP1 CPT: -28.0%; HT1080NT lethal: -1.1%; IL-1B inflam inh: -89.6*

Results for O=C(CSCc1cc(=O)n2ccsc2n1)Nc1ccc(F)cc1 ?
uPA surface inh: inconclusive; HT1080 IDH1KD tx: 16.2%; DT40 TDP1 no CPT: 7.4%; DT40 TDP1 CPT: 9.7%; HT1080NT lethal: 3.3%; IL-1B inflam inh: 65.6

How did COc1ccc(Nc2nc(-c3ccncc3)nc3ccccc23)cc1 do in these assays?
uPA surface inh: 5.3%; HT1080 IDH1KD tx: -2.3%; DT40 TDP1 no CPT: 10.3µM*; DT40 TDP1 CPT: 20.6µM*; HT1080NT lethal: -25.0%; IL-1B inflam inh: -6.6

Results for CCOC(=O)CNc1nc(C#N)nc(N2CCOCC2)n1 ?
uPA surface inh: -0.4%; HT1080 IDH1KD tx: -15.9%; DT40 TDP1 no CPT: inconclusive; DT40 TDP1 CPT: 12.6µM*!; HT1080NT lethal: -7.4%; IL-1B inflam inh: -89.7*

What do the screens show for `Cc1cccc(N2CCN(C(=O)CCS(=O)(=O)c3ccc4c(c3)CC(=O)N4C)CC2C)c1` (configuration not stated)?
DT40 TDP1 no CPT: inconclusive; DT40 TDP1 CPT: 16.4µM*

Results for Cc1cc(OCC(=O)OCC(=O)N2CCCc3ccccc32)ccc1Cl ?
HT1080 IDH1KD tx: -0.6%; DT40 TDP1 no CPT: -10.1%; DT40 TDP1 CPT: -8.7%; HT1080NT lethal: -4.6%; IL-1B inflam inh: 0.0

How did COC(=O)c1ccccc1NC(=O)CCCn1c(C)c2cnn(-c3ccccc3)c(=O)c2c1C do in these assays?
DT40 TDP1 no CPT: -16.8%; DT40 TDP1 CPT: -21.5%

Results for C=CCn1c(SCc2c(C)noc2C)nc2sc3c(c2c1=O)CCCC3 ?
HT1080 IDH1KD tx: inconclusive; DT40 TDP1 no CPT: inconclusive; DT40 TDP1 CPT: 18.4µM*; HT1080NT lethal: -19.0%[9.24 µM]; IL-1B inflam inh: -20.6

What do the screens show for `CSCC[C@H](NS(=O)(=O)c1ccc(C(C)=O)cc1)c1nnc2ccccn12`?
uPA surface inh: 3.5%; HT1080 IDH1KD tx: 10.2%; DT40 TDP1 no CPT: 6.6%; DT40 TDP1 CPT: 2.5%; HT1080NT lethal: 10.1%; IL-1B inflam inh: 22.6

Results for CCCCNC(=O)C[C@@H]1C[C@@]2(C(=O)OCC)CCCC=C2N(Cc2ccc3c(c2)OCO3)C1=O ?
HT1080 IDH1KD tx: -1.4%; DT40 TDP1 no CPT: 20.6µM*; DT40 TDP1 CPT: inconclusive; HT1080NT lethal: -3.4%; IL-1B inflam inh: -11.2

How did COc1ccc([C@H]2CC(=O)C=C(c3cccc(C(C)C)c3)C2)cc1OC do in these assays?
uPA surface inh: 7.2%; HT1080 IDH1KD tx: -2.4%; DT40 TDP1 no CPT: 16.4µM*; DT40 TDP1 CPT: 20.6µM*; HT1080NT lethal: -16.3%; IL-1B inflam inh: -50.6*

How did COc1ccc(C2=NN(CN3C(=O)C(=O)c4ccccc43)C(c3ccc(Br)cc3)C2)cc1 (configuration not stated) do in these assays?
uPA surface inh: -3.3%; HT1080 IDH1KD tx: 4.1%; DT40 TDP1 no CPT: 6.51µM*; DT40 TDP1 CPT: 16.4µM*; HT1080NT lethal: 8.8%; IL-1B inflam inh: -79.4*

Results for COc1ccccc1Nc1nnc(SCC(=O)NC(=O)Nc2ccc3c(c2)OCCO3)s1 ?
uPA surface inh: -3.4%; HT1080 IDH1KD tx: 8.2%; DT40 TDP1 no CPT: inconclusive; DT40 TDP1 CPT: inconclusive; HT1080NT lethal: 9.3%; IL-1B inflam inh: 12.6

What do the screens show for `CC(C)[C@H](CO)Nc1nc(Nc2ccc(Cl)c(C(=O)O)c2)c2ncn(C(C)C)c2n1`?
uPA surface inh: 9.4%; HT1080 IDH1KD tx: 0.3%; DT40 TDP1 no CPT: -4.4%; DT40 TDP1 CPT: 0.6%; HT1080NT lethal: -1.8%; IL-1B inflam inh: 7.6

How did CC(C)C1C(=O)N(Cc2cn(Cc3ccco3)nn2)CCS(=O)(=O)N1Cc1ccc(-c2ccc(F)cc2)cc1 (configuration not stated) do in these assays?
HT1080 IDH1KD tx: inconclusive; DT40 TDP1 no CPT: 20.6µM*; DT40 TDP1 CPT: inconclusive; HT1080NT lethal: inconclusive; IL-1B inflam inh: -14.8

What do the screens show for `CCC(=O)N1CCc2cc(S(=O)(=O)NCCC(=O)N3CCN(c4cccc(OC)c4)CC3)ccc21`?
uPA surface inh: inconclusive; HT1080 IDH1KD tx: -3.9%; DT40 TDP1 no CPT: 13µM*; DT40 TDP1 CPT: inconclusive; HT1080NT lethal: -5.9%; IL-1B inflam inh: 28.8

How did CC(C)C1C(=O)N(Cc2cn(CCC3OCCO3)nn2)CCS(=O)(=O)N1Cc1ccc(-c2ccc(F)cc2Cl)cc1 (configuration not stated) do in these assays?
HT1080 IDH1KD tx: inconclusive; DT40 TDP1 no CPT: 20.6µM*; DT40 TDP1 CPT: inconclusive; HT1080NT lethal: inconclusive; IL-1B inflam inh: -25.0

Results for COc1ccc(Cl)cc1NC(=O)CCCn1c(C)c2cnn(-c3ccccc3)c(=O)c2c1C ?
DT40 TDP1 no CPT: inconclusive; DT40 TDP1 CPT: 23.1µM*

How did O=C1NC(=O)C2(CCc3ccccc32)N1 (configuration not stated) do in these assays?
uPA surface inh: -3.1%; HT1080 IDH1KD tx: 5.9%; DT40 TDP1 no CPT: 8.0%; DT40 TDP1 CPT: 3.0%; HT1080NT lethal: 7.6%; IL-1B inflam inh: 25.7

Bioassay records as filed in PubChem BioAssay.
